# High-throughput results: PubChem, National Center for Advancing Translational Sciences (NCATS)
# HT1080 IDH1KD tx – HT-1080 IDH1 knockdown cell toxicity (counter line). HT-1080 IDH1 knockdown viability, ATP luminescence, 48 h. Potency, µM (top dose mostly 46.1 µM), for inactives: at the highest dose activity, negative = toxicity, most hits filed as cytotoxic. 360,000 tested, 2% active. AID 686971;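 note: potency is the fitted concentration of half-maximal effect; 0% = DMSO wells and -100% = cell-free medium wells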
#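 HT-1080-IDH1KD cells (IDH1 knocked down), 750/well in RPMI with 5% FBS, treated with compound 48 h at 37 degrees C. Viability by CellTiter-Glo luminescence, normalised to DMSO and no-cell wells; concentration-response curves classed.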
# ALOX12 inh – inhibitors of human 12S-lipoxygenase ALOX12. P18054. purified 12hLO, xylenol orange hydroperoxide absorbance. Potency, µM (series often up to 108 µM), for the others: top-dose activity change, negative = inhibition, actives largely listed as inhibitors. 580,000 tested, 1.1% active; note: potency is the fitted concentration of half-maximal effect
# Target sequence (P18054 whole entry, looked up): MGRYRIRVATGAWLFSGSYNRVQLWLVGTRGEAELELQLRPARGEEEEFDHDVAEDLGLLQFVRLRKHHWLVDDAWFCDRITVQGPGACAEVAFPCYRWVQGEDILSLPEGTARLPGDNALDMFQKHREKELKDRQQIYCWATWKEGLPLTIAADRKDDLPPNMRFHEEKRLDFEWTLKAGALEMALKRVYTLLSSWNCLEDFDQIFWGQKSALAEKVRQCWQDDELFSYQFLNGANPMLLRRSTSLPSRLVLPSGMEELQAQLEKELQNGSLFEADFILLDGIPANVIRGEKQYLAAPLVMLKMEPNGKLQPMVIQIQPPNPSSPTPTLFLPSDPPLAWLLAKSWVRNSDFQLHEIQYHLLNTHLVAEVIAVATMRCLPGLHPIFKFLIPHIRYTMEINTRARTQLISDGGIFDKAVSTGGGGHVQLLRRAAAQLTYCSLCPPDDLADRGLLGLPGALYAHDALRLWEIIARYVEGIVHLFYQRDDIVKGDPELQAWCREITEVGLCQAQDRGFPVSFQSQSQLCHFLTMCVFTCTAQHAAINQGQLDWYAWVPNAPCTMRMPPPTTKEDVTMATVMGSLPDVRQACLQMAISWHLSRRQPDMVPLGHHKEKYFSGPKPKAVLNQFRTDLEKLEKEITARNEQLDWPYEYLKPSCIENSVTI
#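 Purified human 12hLO at 150 nM in 25 mM Hepes, 0.01% Triton X-100, pH 7.0, preincubated 15 min at room temperature with compound. Reaction started with 40 uM arachidonic acid, 30 min at room temperature. Hydroperoxide measured by Fe-xylenol orange, 573/405 nm absorbance ratio.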
# HT1080NT lethal – kills 2HG-producing HT-1080-NT fibrosarcoma cells. HT-1080-NT fibrosarcoma viability, CellTiter-Glo ATP luminescence, 48 h. AID 686970. 360,000 tested, 1.6% active. Potency, µM (titrated, usually from 46.1 µM), inactives show top-dose activity, negative = less viability, hits mostly cytotoxic;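 note: NT is the 2HG producing partner of a matched IDH1 knockdown line; potency is the fitted concentration of half-maximal effect; 0% = DMSO-treated cells and -100% = media-only wells without cells; nearly all actives have a fitted effect of over 55% in size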
#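 HT-1080-NT fibrosarcoma cells (2HG-overproducing), 750 cells/well in RPMI with 5% FBS, dosed after 2 h and incubated 48 h at 37C. CellTiter-Glo luminescence normalized to DMSO and no-cell wells; concentration-response curves fitted and classed.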
# DT40 TDP1 CPT – DT40-hTDP1 cell growth loss with CPT; chicken DT40 Tdp1-/-;hTDP1 cells + 20 nM CPT, ATP luminescence, 48 h; Potency, µM (titrated, usually from 46.2 µM), without a hit: at the top dose activity change, negative = growth inhibition, most hits filed as inhibitors; 420,000 tested, 12% active; AID 686979; note: potency is the fitted concentration of half-maximal effect; nearly all actives have a fitted effect of over 55% in size
#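 Chicken DT40 Tdp1-/- cells stably complemented with human TDP1 were seeded at 400 cells/well in medium containing 20 nM camptothecin, exposed to pin-transferred compounds, and grown at 37 °C for at least 48 hr. Viability was read as ATP luminescence.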
# IL1B secr inh – inhibitors of inflammasome signaling (IL-1 beta secretion). activity change, % at 57.5 µM. 360,000 tested, 4.7% active. THP-1 LPS/ATP IL-1B secretion, AlphaLISA, 16 h; active compounds read low; in the data active = activity change below about -50%; inconclusive = mostly about -30% to -49%
#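 Secreted IL-1B measured by AlphaLISA bead assay after 16 h compound exposure of THP-1 cells; compounds (final up to 57.5 uM) added 1 h before LPS (250 ng/mL) and ATP (1.25 mM) stimulation; lower signal means less secretion.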
# DT40 TDP1 no CPT – qHTS for Inhibitors of human tyrosyl-DNA phosphodiesterase 1 (TDP1): qHTS in cells in absence of CPT; DT40 Tdp1-/- hTDP1 cells, no CPT, ATP luminescence, 48 h; Potency, µM (titrated, usually from 46.2 µM), inactives show at the top dose activity change, negative = growth inhibition, most hits filed as inhibitors; 420,000 tested, 15% active; note: potency is the fitted concentration of half-maximal effect; nearly all actives have a fitted effect of over 55% in size
#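 No-CPT arm: Tdp1-/-;hTDP1 DT40 cells (400/well) plus compounds, incubated ≥48 hr at 37 °C. Readout CellTiter-Glo luminescence.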
# Numbers without * were called inactive; ? = inconclusive; . = no result given; ! = a repeat was not active; [ ] = dose if it differs, or a comment. This is one part of a sample in which hits are shown more often than they occur. Unless noted, calls come from the whole dose curve; as a rule, active = well fitted curve in the direction sought with a large enough effect; inconclusive = small, poorly fitted or top-dose-only effect, or another doubt; inactive = no such curve, though single readings can be large; an effect the other way counts as inactive or inconclusive. Unless noted, % is set by controls: 0 for no effect and ±100 for the full control effect.
SMILES,HT1080 IDH1KD tx,ALOX12 inh,HT1080NT lethal,DT40 TDP1 CPT,IL1B secr inh,DT40 TDP1 no CPT
CS/C(=N/S(=O)(=O)c1ccc(C)cc1)c1ccccc1,-9%,-43%,0%,17%,-55*,-3%
COc1ccc(C)cc1NC(=O)COC(=O)c1c(C)nn(-c2ccccc2)c1C,-12%,178%,-7%[9.24 µM],21µM*,-4,12µM*
COc1ccc(CCNS(=O)(=O)c2ccc3c(c2)NC(=O)CCS3)cc1OC,?,-12%,-12%,12µM*,24,?
CCN1C(Nc2ccccc2)=NC[C@@H]1Cc1ccccc1,10%,16%,10%,?,-2,-23%
CCCSc1nc2c(c(=O)[nH]1)C(c1ccncc1)C(C(=O)OC)=C(C)N2 (stereo not drawn),.,-17%,.,.,.,.
O=C(c1ccco1)N1CC2(CC(c3ccc(Cl)cc3)=NO2)CN1Cc1ccc(Br)cc1 (stereo not drawn),9%,?,6%,21µM*,-17,?
COc1ccc2c(c1)CCc1sc(NC(=O)c3ccco3)nc1-2,17%,.,30%,?,6,?
O=C(c1cccc(S(=O)(=O)Nc2cc(C(F)(F)F)ccc2Cl)c1)N1CCC1,.,14%,.,.,.,.
Cc1ccc2oc(-c3cc(NC(=O)/C=C/c4ccco4)ccc3Cl)nc2c1,.,?,.,?,.,21µM*
CCOc1ccccc1Nc1nc2ccc(C)cc2n2cnnc12,3%,8%,0%,?,0,-13%
CCCOc1ccc(F)cc1-c1cc(C(=O)NCc2ccc(C(F)(F)F)cc2)[nH]n1,?,.,?,?,-8,16µM*
CCCN(C(=O)Cn1ncc2c(=O)oc3ccccc3c21)c1cccc(C)c1,0%,-5%,4%,23µM*!,14,21µM*
COc1ccc(C)cc1NC(=O)c1nnn(-c2c(C)cccc2C)c1C,.,-23%,.,?,.,16µM*
Cc1cccc(Cl)c1NC(=S)NN,2%,?,3%,?,-8,13µM*
CCN1CCN(C(=O)c2ccc3c(c2)c(C)c(C)n3Cc2ccccc2)CC1,-22%,-23%,-2%,?,-15,-43%
Nc1nc(CC(=O)N2CCCC(CNC(=O)c3ccc(F)cc3)C2)cc(=O)[nH]1 (stereo not drawn),.,1%,.,.,.,.
Cc1ccc2c(C(=O)N3CCOCC3)cnn2c1,.,41%[176 µM],.,.,.,.
CCN(C(=O)c1cnc(N2CCOCC2)c2ccccc12)c1cccc(C)c1,.,-2%,.,.,.,.
O=C(c1ccc([N+](=O)[O-])s1)N1CCN(c2ccccn2)CC1,?,12%,-24%,23µM*,44,15µM*
CCCc1ccc(-c2cc(C(=O)N/N=C/c3ccc([N+](=O)[O-])o3)c3ccccc3n2)cc1,6.5µM*,5%,7.3µM*,16µM*,-16,8.2µM*
O=C(CN1CCN(Cc2ccccc2)CC1)Nc1cccc(Cl)c1Cl,3%,-6%,3%,?,-19,21µM*
COC(=O)c1c(NC(=O)c2ccccc2OC)sc(C(=O)N2CCOCC2)c1C,9%,13%,5%,?,-60*,15µM*
Cc1noc(C)c1S(=O)(=O)N1CCC(C(=O)N2CCN(c3ccccc3)CC2)CC1,.,-13%,.,0%,.,?
O=C(CN1C(=O)COc2ccccc21)N(Cc1ccccc1)Cc1ccccn1,2%,17%,3%,-21%,-5,-17%
Cc1cc(O)c(/C=N/OCc2ccc(Cl)cc2Cl)c(=O)o1,-10%,-12%,-20%,15µM*,-12,?
SMILES,HT1080 IDH1KD tx,ALOX12 inh,HT1080NT lethal,DT40 TDP1 CPT,IL1B secr inh,DT40 TDP1 no CPT
CC1(C)CC(=O)C2=C(C1)OC1=C(C(=O)CC(C)(C)C1)C2c1cc([N+](=O)[O-])cc([N+](=O)[O-])c1O,?,?,-20%,?,6,?
Cc1c2cnn(CC(=O)N3CCOCC3)c(=O)c2c(C)n1Cc1ccc(F)cc1,.,40%,.,.,.,.
Cc1ccc(C(=O)N2CCc3cc4c(cc3C2C)OCCCO4)cc1 (stereo not drawn),?,13%,?,23µM*,-16,?
Cn1cc(C(=O)N2CCC(C(=O)NCc3ccccc3)CC2)c2ccccc21,.,26%,.,.,.,.
O=C(NC(=S)Nc1ccc2c(c1)OCCO2)c1ccccc1F,10%,-26%,7%,-24%,?,7%
CN=c1scc(-c2ccco2)n1/N=C/c1ccc(O)c(O)c1,-5%,40µM*,-37%,4.6µM*,47,9.2µM*
O=C1/C(=C/c2ccc(O)cc2)CCc2ccc([N+](=O)[O-])cc21,7%,-25%,11%,?,?,16µM*
COc1ccccc1OCC(=O)OCC(=O)c1cc(Cl)ccc1Cl,.,0%,.,.,.,.
CCCCCCCOc1ccc(C2CC(=O)N(C)C2=O)cc1 (stereo not drawn),-19%,-8%,-9%,-2%,-76*,?
O=C1NCCOCCCN(S(=O)(=O)c2ccccc2)[C@H]2CCCC[C@@H]12,.,6%,.,.,.,.
CC(C)(C)CN1C(N)=NC[C@@H]1Cc1ccccc1,-6%,-1%,0%,-2%,-4,-27%
Cc1noc(C)c1S(=O)(=O)N1CCC(C(=O)N2CCN(c3cccc(C(F)(F)F)c3)CC2)CC1,.,-13%,.,5.2µM*,.,3.3µM*
CCOC(=O)c1cc(NC/C=C/c2ccccc2)ccc1N1CCOCC1,.,-18%,.,.,.,.
CCc1noc(C)c1C(=O)NCCN1C(=O)S/C(=C\c2ccc(OC)cc2)C1=O,0%,-10%,2%,23µM*,-23,16µM*
O=C(CSc1ccc2ccccc2c1Br)Nc1cccc(S(=O)(=O)NC2=NCCCCC2)c1,16µM*,1%,18µM*,-28%,-22,?
CC(c1ccc(S(N)(=O)=O)cc1)N(C)C(=O)CCc1ncc(-c2ccccc2Cl)o1 (stereo not drawn),.,9%,.,.,.,.
COc1cc(NC(=S)NCc2cccs2)cc(OC)c1,12%,?,8%,?,-9,?
c1cncc(-c2nnc(-c3cccnc3)nn2)c1,?,?,?,2.9µM*,20,5.2µM*
CC(C)c1noc(C2CCCN(S(=O)(=O)c3ccccc3)CCC(=O)NCC2)n1 (stereo not drawn),.,45%,.,.,.,.
CC(=O)Nc1ccc(S(=O)(=O)N(CCCN2CCOCC2)Cc2cccs2)cc1,-2%,-16%,4%,-3%,1,-4%
CC1=C(C(=O)Nc2ccccc2C(=O)NCc2ccccc2)SCCO1,-9%,0%,3%,?,-8,?
N#C/C(=C\c1cccc([N+](=O)[O-])c1)C(=O)Nc1cccnc1,-4%,?,-15%,-2%,38,-12%
CC(C)(C)NC(=S)NC(=O)C12CC3CCC(CC(C3)C1)C2,12%,22µM*,3%,?,-3,?
